HT1080 IDH1KD tx – HT-1080 IDH1 knockdown cell toxicity (counter line) | HT-1080 IDH1 knockdown viability, ATP luminescence, 48 h | Potency, µM (series often up to 46.1 µM), without a hit: top-dose activity, negative = toxicity, actives largely listed as cytotoxic | 360,000 compounds, 2% hits;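 note: potency is the fitted concentration of half-maximal effect; 0% = DMSO wells and -100% = cell-free medium wells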
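% activity derives from luminescence (CellTiter-Glo), normalised to DMSO and no-cell wells. HT-1080-IDH1KD cells, 750/well, had 48 h compound exposure at 37 °C.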
HT1080-NT tox – kills 2HG-producing HT-1080-NT fibrosarcoma cells; HT-1080-NT fibrosarcoma viability, CellTiter-Glo ATP luminescence, 48 h; Potency, µM (doses to about 46.1 µM), inactives show top-dose activity, negative = less viability, hits mostly cytotoxic; 360,000 compounds, 1.6% hits; AID 686970;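 note: NT is the 2HG producing partner of a matched IDH1 knockdown line; potency is the fitted concentration of half-maximal effect; 0% = DMSO-treated cells and -100% = media-only wells without cells; nearly all actives have a fitted effect of over 55% in size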
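Viability of the 2HG-overproducing fibrosarcoma line after 48 hours of compound exposure at 37 degrees C was determined by luminescence with CellTiter-Glo, and concentration-effect curves were then fitted and categorized.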
DT40 TDP1 no CPT – qHTS for Inhibitors of human tyrosyl-DNA phosphodiesterase 1 (TDP1): qHTS in cells in absence of CPT. DT40 Tdp1-/- hTDP1 cells, no CPT, ATP luminescence, 48 h. Potency, µM (titrated, usually from 46.2 µM), without a hit: top-dose activity change, negative = growth inhibition, actives largely listed as inhibitors. 420,000 compounds, 15% hits. AID 686978, 2013; note: potency is the fitted concentration of half-maximal effect; nearly all actives have a fitted effect of over 55% in size
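Luminescent ATP content (CellTiter-Glo) served as the growth readout. Knockout chicken DT40 cells expressing human TDP1 were exposed to compounds without camptothecin for a minimum 48 hr at 37 °C.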
IL1B secr inh – blocks inflammasome-driven IL-1 beta release | 360,000 compounds, 4.7% hits | AID 743279 | THP-1 LPS/ATP IL-1B secretion, AlphaLISA, 16 h; stronger effect = lower value | activity change, % at 57.5 µM; in the data active = activity change below about -50%; inconclusive = mostly about -30% to -49%
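Secreted IL-1B measured by AlphaLISA bead assay after 16 h compound exposure of THP-1 cells; compounds (final up to 57.5 uM) added 1 h before LPS (250 ng/mL) and ATP (1.25 mM) stimulation; lower signal means less secretion.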
DT40 TDP1 CPT – growth inhibition of DT40 Tdp1-/-;hTDP1 cells with camptothecin (screen for TDP1 inhibitors); AID 686979; 420,000 compounds, 12% hits; Potency, µM (series often up to 46.2 µM), without a hit: at the highest dose activity change, negative = growth inhibition, hits mostly inhibitors; chicken DT40 Tdp1-/-;hTDP1 cells + 20 nM CPT, ATP luminescence, 48 h; note: potency is the fitted concentration of half-maximal effect; nearly all actives have a fitted effect of over 55% in size
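Chicken DT40 Tdp1-/- cells complemented with human TDP1, 400 cells/well, exposed to compounds plus 20 nM camptothecin for at least 48 h at 37 C; viability read as ATP content by CellTiter-Glo luminescence.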
* hit, by the source's call; [ ] = remark or other dose. Sampled rows, rich in hits. Any-hit rate of the full collection: about 19%. Unless noted, calls come from the whole dose curve; as a rule, active = well fitted curve in the direction sought with a large enough effect; inconclusive = small, poorly fitted or top-dose-only effect, or another doubt; inactive = no such curve, though single readings can be large; an effect the other way counts as inactive or inconclusive. Unless noted, % is set by controls: 0 for no effect and ±100 for the full control effect.

Screening CCc1ccc(O)c(N=Cc2cccc(C)c2O)c1 returned HT1080 IDH1KD tx inconclusive, HT1080-NT tox inconclusive, DT40 TDP1 no CPT 20.6µM*, IL1B secr inh 22.3 and DT40 TDP1 CPT 20.6µM*.
`Fc1ccc(NC(=S)NN=Cc2ccccc2Cl)cc1` gave HT1080 IDH1KD tx -18.2%, HT1080-NT tox -22.0%, DT40 TDP1 no CPT 3.26µM*, IL1B secr inh -1.1 and DT40 TDP1 CPT 2.31µM*.
C=CCNc1nc2c(c(=O)n(C)c(=O)n2C)n1CC was read as HT1080 IDH1KD tx 3.6%, HT1080-NT tox 2.7%, DT40 TDP1 no CPT 1.1%, IL1B secr inh 8.7 and DT40 TDP1 CPT 0.0%.
O=C(N/N=C/c1ccc(Cl)c([N+](=O)[O-])c1)c1ccc2c(c1)OCCO2 was read as HT1080 IDH1KD tx -1.7%, HT1080-NT tox 2.6%, DT40 TDP1 no CPT 17.2%, IL1B secr inh -15.5 and DT40 TDP1 CPT -15.7%.
`CCOC(=O)C1(C)C=C(Nc2cccc(C)c2)C(=O)N1c1ccccc1` (centres undefined) gave DT40 TDP1 no CPT 18.4µM* and DT40 TDP1 CPT inconclusive.
For O=C(CCCc1ccccc1)Nc1ccc(Br)cc1F the results were HT1080 IDH1KD tx -6.0%, HT1080-NT tox 1.1%, DT40 TDP1 no CPT inconclusive, IL1B secr inh -11.3 and DT40 TDP1 CPT 14.6µM*.
For O=C1CC(c2ccccc2)CC(O)=C1C=NCc1ccc(Cl)cc1 (centres undefined) the results were HT1080 IDH1KD tx 2.5%, HT1080-NT tox 5.0%, DT40 TDP1 no CPT -14.6%, IL1B secr inh 0.0 and DT40 TDP1 CPT -24.8%.
For COc1ccc(C2C(=O)N(C3CCCCC3)CC(=O)N2Cc2ccc3c(c2)OCO3)cc1 (centres undefined) the results were HT1080 IDH1KD tx -5.2%, HT1080-NT tox -10.8%, DT40 TDP1 no CPT inconclusive, IL1B secr inh -23.1 and DT40 TDP1 CPT inconclusive.
`Cn1c(=O)n(C)c2cc(NC(=O)CCl)ccc21` gave HT1080 IDH1KD tx inconclusive, HT1080-NT tox inconclusive, DT40 TDP1 no CPT 11.6µM*, IL1B secr inh -91.0* and DT40 TDP1 CPT 10.3µM*.
CCCC/C(O)=C1\C(=O)CC(C)(C)CC1=NCCCCCC(=O)O was read as HT1080 IDH1KD tx 13.5%, HT1080-NT tox 18.1%, DT40 TDP1 no CPT -8.8%, IL1B secr inh 0.0 and DT40 TDP1 CPT 12.5%.
Screening Cc1ccc(-n2nnnc2-c2cnoc2-c2cccc(F)c2)cc1 returned HT1080 IDH1KD tx -12.4%, HT1080-NT tox -11.8%, DT40 TDP1 no CPT inconclusive, IL1B secr inh 47.2 and DT40 TDP1 CPT 25.9µM*.
For COC(=O)c1ccc(OCC2c3cc(OC)c(OC)cc3CCN2C(=O)COc2ccc(Cl)cc2)cc1 (centres undefined) the results were DT40 TDP1 no CPT 29.1µM* and DT40 TDP1 CPT 20.6µM*.
CC(C)(C)c1ccc(OCC(=O)NCCN2CCOCC2)cc1 was read as HT1080 IDH1KD tx -0.5%, HT1080-NT tox 0.8%, DT40 TDP1 no CPT -9.4%, IL1B secr inh 5.2 and DT40 TDP1 CPT 0.6%.
`CCOC(=O)c1cnc2ccc(OCC)cc2c1NCCCN1CCOCC1` gave HT1080 IDH1KD tx -5.4%, HT1080-NT tox -1.3%, DT40 TDP1 no CPT 18.4µM*, IL1B secr inh -53.3* and DT40 TDP1 CPT 18.4µM*.
CCN(Cc1ccccc1)S(=O)(=O)c1ccc(F)c(C(=O)Nc2cc(C(F)(F)F)ccc2Cl)c1 was read as DT40 TDP1 no CPT 23.1µM* and DT40 TDP1 CPT 16.4µM*.
O=C(CC(O)(c1ccccc1)C(F)(F)C(F)F)c1cccs1 (centres undefined) was read as HT1080 IDH1KD tx 5.3%, HT1080-NT tox -3.5%, DT40 TDP1 no CPT -9.9%, IL1B secr inh -11.6 and DT40 TDP1 CPT -8.7%.
`CC1(Oc2ccc(CC#N)cc2)CCN(Cc2ccccc2OC(F)F)C1` (centres undefined) gave HT1080 IDH1KD tx 10.4%, HT1080-NT tox 11.8%, DT40 TDP1 no CPT -27.4%, IL1B secr inh 17.8 and DT40 TDP1 CPT -29.4%.
`COc1ccc(N2CCN(C(=O)c3ccc(CS(=O)(=O)c4ccc(OC)cc4)o3)CC2)cc1` gave HT1080 IDH1KD tx -4.3%, HT1080-NT tox inconclusive, DT40 TDP1 no CPT -24.7%, IL1B secr inh -25.9 and DT40 TDP1 CPT -58.5%.
`COc1ccc(C(O)c2ncc(-c3ccccc3)[nH]2)cc1F` (centres undefined) gave HT1080 IDH1KD tx 3.3%, HT1080-NT tox 14.5%, DT40 TDP1 no CPT -9.3%, IL1B secr inh 26.3 and DT40 TDP1 CPT -24.9%.
`Cc1ccc(S(=O)(=O)Nc2ccc3c(c2)nc2n3CCN(Cc3ccccc3)C2)cc1` gave HT1080 IDH1KD tx -22.4%, HT1080-NT tox -14.5%, DT40 TDP1 no CPT inconclusive, IL1B secr inh -68.7* and DT40 TDP1 CPT 16.4µM*.
Screening COc1ccc(N2CCN(C(=O)c3ccc(-c4nc(COc5ccccc5)c(C)o4)cc3)CC2)cc1 returned DT40 TDP1 no CPT -11.9% and DT40 TDP1 CPT -16.9%.
Screening COCCCNC(=S)Nc1cc2oc3ccccc3c2cc1OC returned HT1080 IDH1KD tx 11.6µM*, HT1080-NT tox 2.31µM*, DT40 TDP1 no CPT 6.51µM*, IL1B secr inh -2.7 and DT40 TDP1 CPT 8.2µM*.
CCN(CC)Cc1nc2nc(Cl)c(Cl)nc2[nH]1 was read as HT1080 IDH1KD tx 0.7%, HT1080-NT tox 0.5%, DT40 TDP1 no CPT -0.1%, IL1B secr inh 2.9 and DT40 TDP1 CPT -6.7%.
`COC(=O)[C@]1(C)CCC[C@@]2(C)C3CC[C@@]4(C)C[C@]3(CCC21)CC(=O)N4C` (some centres undefined) gave HT1080 IDH1KD tx 11.5%, HT1080-NT tox 0.3%, DT40 TDP1 no CPT inconclusive, IL1B secr inh -4.6 and DT40 TDP1 CPT inconclusive.
For O=C(Nc1ccc(CN2CCOCC2)cc1)c1ccc(Br)cc1 the results were HT1080 IDH1KD tx -1.7%, HT1080-NT tox -1.0%, DT40 TDP1 no CPT 0.9%, IL1B secr inh 36.8 and DT40 TDP1 CPT -2.8%.
C/C(CCc1ccccc1)=N/NC(=O)C(=O)NC(C)c1ccccc1 (centres undefined) was read as HT1080 IDH1KD tx 4.4%, HT1080-NT tox 2.7%, DT40 TDP1 no CPT -2.1%, IL1B secr inh 15.2 and DT40 TDP1 CPT 3.7%.
For O=C(O)c1ccc2c(c1)OCCCO2 the results were HT1080 IDH1KD tx 11.2%, HT1080-NT tox -5.6%, DT40 TDP1 no CPT 6.9%, IL1B secr inh 3.9 and DT40 TDP1 CPT -3.7%.
CN1CCC(N(C)C(=O)c2ccc(Cl)c(S(=O)(=O)N3CCc4ccccc43)c2)CC1 was read as HT1080 IDH1KD tx -23.7%, HT1080-NT tox -25.2%, DT40 TDP1 no CPT inconclusive, IL1B secr inh -50.1* and DT40 TDP1 CPT inconclusive.
